Results as given in the supplement of paper PMC6555819.

How the values were obtained:
Test in all cases: PBM binding z-score (relative to random genomic background probes); higher = stronger binding; sequences stand for … in GC…GCGATTGACAGCGTAGAATGAAGG
[1] = tested on: FXR:RXRa (NR concentration 270 nM, RXRa partner concentration 90 nM)
Method in brief: (§1)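 Regression normalization was applied to scanned fluorescence from custom Agilent 4×180K protein-binding microarrays. Before scanning, arrays were incubated 1 h with ligand-free nuclear receptor dimers, and binding was detected with antibodies against each partner (one per run). Binding z-scores use the random background probes as reference.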

[2] = tested on: LXRa:RXRa (NR concentration 270 nM, RXRa partner concentration 90 nM)
Method in brief: as §1

[3] = tested on: LXRa homodimer (NR concentration 270 nM)
Method in brief: as §1

[4] = tested on: LXRb:RXRa (NR concentration 270 nM, RXRa partner concentration 90 nM)
Method in brief: as §1

[5] = tested on: LXRb homodimer (NR concentration 270 nM)
Method in brief: as §1

[6] = tested on: PPARa:RXRa (NR concentration 270 nM, RXRa partner concentration 90 nM)
Method in brief: as §1

[7] = tested on: PPARg:RXRa (NR concentration 180 nM, RXRa partner concentration 90 nM)
Method in brief: as §1

[8] = tested on: PPARg:RXRa 270nM:90nM, anti-RXR (NR concentration 270 nM, RXRa partner concentration 90 nM)
Method in brief: as §1

[9] = tested on: PPARg:RXRa 30nM:10nM, anti-RXR (NR concentration 30 nM, RXRa partner concentration 10 nM)
Method in brief: as §1

[10] = tested on: PPARg:RXRa 90nM:30nM, anti-RXR (NR concentration 90 nM, RXRa partner concentration 30 nM)
Method in brief: as §1

[11] = tested on: PPARg:RXRa DBDmut IVT, anti-RXR (DBD mutation: RXRa K156A/R161A, NR concentration 270 nM, RXRa partner concentration 90 nM)
Method in brief: as §1

[12] = tested on: PPARg:RXRa IVT, anti-PPARg (NR concentration 270 nM, RXRa partner concentration 90 nM)
Method in brief: as §1

[13] = tested on: PPARg DBDmut:RXRa IVT, anti-PPARg (DBD mutation: PPARg1 K132A/R137A, NR concentration 270 nM, RXRa partner concentration 90 nM)
Method in brief: as §1

[14] = tested on: PPARg DBDmut IVT, anti-PPARg (DBD mutation: PPARg1 K132A/R137A, NR concentration 270 nM)
Method in brief: as §1

[15] = tested on: PPARg homodimer (NR concentration 180 nM)
Method in brief: as §1

[16] = tested on: PXR:RXRa (NR concentration 270 nM, RXRa partner concentration 90 nM)
Method in brief: as §1

[17] = tested on: PXR homodimer (NR concentration 270 nM)
Method in brief: as §1

[18] = tested on: RARa:RXR (NR concentration 270 nM, RXRa partner concentration 90 nM)
Method in brief: as §1

[19] = tested on: RARa homodimer (NR concentration 270 nM)
Method in brief: as §1

[20] = tested on: RARb:RXRa (NR concentration 270 nM, RXRa partner concentration 90 nM)
Method in brief: as §1

| Sequence | PBM binding z-score [1] | PBM binding z-score [2] | PBM binding z-score [3] | PBM binding z-score [4] | PBM binding z-score [5] | PBM binding z-score [6] | PBM binding z-score [7] | PBM binding z-score [8] | PBM binding z-score [9] | PBM binding z-score [10] | PBM binding z-score [11] | PBM binding z-score [12] | PBM binding z-score [13] | PBM binding z-score [14] | PBM binding z-score [15] | PBM binding z-score [16] | PBM binding z-score [17] | PBM binding z-score [18] | PBM binding z-score [19] | PBM binding z-score [20] |
| --- | --- | --- | --- | --- | --- | --- | --- | --- | --- | --- | --- | --- | --- | --- | --- | --- | --- | --- | --- | --- |
| TCATATAGGTAAAAGGTGAAACTCGGTGTGGTAA | 2.3 | 2.26 | 0.259 | 2.39 | 0.198 | 5.64 | 9.08 | 8.59 | 8.64 | 9.69 | 5.96 | 5.4 | 0.902 | 1.04 | 1.99 | 2.27 | 0.443 | 3.48 | 1.82 | 2.26 |
| TCTTGTAGATCAGCAGCTTAAGAAAGCTGGCCAA | -0.0933 | -0.339 | -0.557 | -0.411 | -0.692 | 0.41 | -0.825 | 0.886 | 2.45 | 1.69 | 1.33 | -0.294 | -1.1 | -0.39 | -0.337 | -0.0714 | -0.755 | 0.087 | -0.736 | -0.491 |
| TCTTGTAGATCAACAGGAGTTTAAGAAAGATCGA | -0.268 | 0.229 | -0.339 | -0.131 | -0.759 | 0.604 | 0.0426 | 1.19 | 2.22 | 1.87 | 1.57 | 0.487 | 0.0985 | 0.197 | -0.389 | 0.514 | -0.0735 | 0.201 | -0.584 | 0.0376 |
| CTCGAAAGGTCGGTTGAGATGAGTATACGGATAA | 1.6 | 1.27 | 0.0638 | 1.32 | -0.0369 | 2.34 | 0.617 | 0.887 | 0.602 | 0.615 | -0.21 | 0.247 | 0.456 | 0.37 | 0.803 | 1.01 | 0.26 | 1.37 | 0.533 | 2.86 |
| CTTGAAAGGTCGGTTGAGGTGAGTATACGGATAA | 3.64 | 2.28 | -0.0492 | 2.52 | -0.354 | 3.43 | 0.512 | 1.27 | 0.216 | 0.942 | 0.154 | 0.996 | -0.0609 | 0.067 | 0.811 | 3.33 | 0.421 | 2.5 | -0.0411 | 2.97 |
| CGTCAAAGTTCAACTAAGGTAACGTACAGCACGC | 7.43 | 6.41 | 4.76 | 4.34 | 2.05 | 5.25 | 5.21 | 5.62 | 2.85 | 4.59 | 0.621 | 2.54 | 0.979 | 0.528 | 3.88 | 5.9 | 4.77 | 4.72 | 2.23 | 5.42 |
| TCATATAGGTAAATGCTAGGGGAAAGTCCGATCT | 0.958 | 0.949 | 0.455 | 0.865 | 0.134 | 1.21 | 0.788 | 2.13 | 3.88 | 3.25 | 4.25 | 2.11 | 1.09 | 1.29 | 0.609 | 0.434 | 0.33 | 0.628 | 1.4 | 0.327 |
| CTCAAAAGGTCGGTTGAGGTGAGTATACGGATAA | 2.63 | 1.8 | -0.331 | 1.63 | 0.0339 | 2.98 | 0.821 | 1.29 | 0.383 | 0.881 | -0.129 | 1.12 | 0.328 | 0.889 | 0.591 | 3.26 | 0.191 | 2.82 | -0.384 | 3.4 |
| AGTCAGAGTTCAGGACGAGGTAACGTAAAGCACG | 3.72 | 3.51 | 0.881 | 1.82 | -0.0374 | 3.02 | 2.26 | 2.51 | 0.689 | 2.1 | -0.749 | 0.676 | 0.355 | -0.341 | 1.36 | 3.45 | 1.88 | 2.67 | 0.511 | 3.62 |
| CGTCCAAGTTCAACTAAGGTAACGTAAAGCACGC | 4.27 | 3.59 | 1.01 | 2.17 | 0.515 | 3.15 | 1.14 | 1.5 | 0.189 | 0.966 | 0.15 | 1.1 | 0.262 | 0.451 | 1.83 | 4.44 | 2.78 | 2.38 | 0.942 | 3.63 |
| CCTTGGAGGACAACAGGAGGTCAGAGCTGCCAGA | 1.03 | 2.19 | 2.44 | 1.58 | -0.284 | 2.26 | 0.731 | 0.64 | 0.153 | 0.077 | 1.07 | 1.27 | -1.18 | -0.193 | 1.41 | 1.97 | 0.462 | 2.33 | 0.276 | 2.83 |
| GCGACTGGGGCATCAACAGGTTACCATAACTTAA | -0.21 | 0.22 | -0.147 | 1.42 | -0.367 | 1.48 | 1.15 | 0.92 | -0.0267 | 0.231 | 3.85 | 3.26 | 0.132 | -0.496 | 0.784 | 0.139 | -0.425 | 0.551 | -0.516 | 0.911 |
| ATCGAAAGCTCGACGAGGTGAGTATACACCGTTT | -0.406 | -0.524 | -0.742 | -0.456 | -0.163 | -0.348 | 0.614 | -0.448 | 0.105 | -0.367 | -0.441 | 0.00949 | 0.478 | 0.316 | -0.162 | -0.321 | -0.326 | -0.226 | -0.876 | -0.148 |
| TCATATAGGTAACTGCTAGGTGAAAGTCCGATCT | 1.07 | 1.19 | 0.0877 | 0.852 | -0.244 | 1.75 | 1.11 | 2.52 | 3.76 | 3.29 | 4.55 | 3.78 | 1.12 | 0.94 | 1.15 | 0.43 | 0.184 | 0.789 | 0.623 | 0.705 |
